Source: PubChem BioAssay AID1026 (Columbia University Molecular Screening Center, 2008)
Calls of active or inactive are those of the source. No rule for the calls is given here.

target: Bifunctional epoxide hydrolase 2 (Homo sapiens) (UniProt P34913); assay: sEH inhibitor concentration-response potency, dose response, biochemical, human sEH, fluorescence, Infinite200 (AID 1026); conditions: recombinant human sEH, fluorogenic substrate, at 0.2 µM, stronger effect = higher value
Sequence (P34913 whole entry, looked up): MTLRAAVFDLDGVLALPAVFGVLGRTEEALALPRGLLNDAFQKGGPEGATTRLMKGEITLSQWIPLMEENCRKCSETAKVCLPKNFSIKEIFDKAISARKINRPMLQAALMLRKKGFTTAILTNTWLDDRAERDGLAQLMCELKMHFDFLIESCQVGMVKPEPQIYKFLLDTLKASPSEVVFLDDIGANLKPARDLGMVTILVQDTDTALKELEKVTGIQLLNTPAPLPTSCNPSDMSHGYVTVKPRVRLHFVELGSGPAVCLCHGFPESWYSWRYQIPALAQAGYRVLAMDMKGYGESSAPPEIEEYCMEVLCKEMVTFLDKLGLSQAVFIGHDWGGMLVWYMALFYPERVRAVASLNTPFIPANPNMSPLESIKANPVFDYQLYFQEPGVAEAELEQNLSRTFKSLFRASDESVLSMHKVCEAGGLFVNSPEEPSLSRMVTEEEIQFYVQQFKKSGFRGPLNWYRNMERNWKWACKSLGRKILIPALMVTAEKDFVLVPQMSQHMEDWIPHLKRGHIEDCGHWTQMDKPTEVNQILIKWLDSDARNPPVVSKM

inhibition, inactive:
Cc1ccc(Cn2ccc(=O)c(Cc3c(Cl)cccc3Cl)c2C)cc1 63.6%, CCC(C)[C@H](NC(=O)NCc1ccccc1Cl)C(=O)OC (some centres undefined) 48.1%, CC(C)(C)n1nnnc1CN1CCC(NC(=O)NC2CCCCC2)CC1 70.3%, CC(Cc1cccs1)NC(=O)Nc1cccc(Cl)c1 (centres undefined) 51.7%, COc1ccc(C2CCCN2C(=O)Nc2ccc(Cl)cc2)cc1OC (centres undefined) 71.3%, Cc1cccc(NC(=O)Nc2cccc(Oc3c(F)c(F)c(F)c(F)c3F)c2)c1 47.7%, CCCC(=O)Nn1cnc2c(c1=O)C1(CCCCC1)Cc1ccccc1-2 71.2%, Cc1nn(Cc2ccccc2Cl)c(C)c1NC(=O)NC12CC3CC(CC(C3)C1)C2 66%, Cc1ccccc1C(=O)N1CCN(c2ccc(NC(=O)CSc3ccc(Cl)cc3)cc2)CC1 60.1%, O=C(COc1c(F)c(F)c(C(F)(F)F)c(F)c1F)Nc1ccc(N2CCOCC2)c(Cl)c1 49.2%, C/C(=N\NC(=O)Cc1cccn1C)c1cccc2ccccc12 40.4%, Cc1c(Cl)c([N+](=O)[O-])nn1Cc1ccc(C(=O)N/N=C\c2cccc(Br)c2)o1 66.8%, O=C(NCc1ccc2c(c1)OCO2)C1CCN(Cc2cnn(-c3ccccc3)c2-n2cccc2)CC1 57.2%, COc1ccc(NC(=O)N2CCCC(c3nc(-c4ccc(C(C)C)cc4)no3)C2)cc1 (centres undefined) 64.5%, CC(=O)N1CCN(c2ccc(NC(=O)COc3ccc(Cl)cc3Cl)cc2)CC1 38.5%, O=C(Nc1ccc(OC(F)F)cc1)Nc1cccc(C(F)(F)F)c1 63.2%, CCN(CCNC(=O)Nc1ccc(Cl)cc1)c1ccccc1 39.1%, O=C(NCCC1=CCCCC1)NC1CCCCC1 70.5%, O=C(N/N=C\c1ccc(Cl)s1)c1cccs1 74%, COc1ccc(CCN2C(=O)C3C4CC(C5C(C(=O)N/N=C\c6ccc(Cl)cc6)=NOC45)C3C2=O)cc1OC (centres undefined) 67.1%, C/C(=N\NC(=O)c1cccc(S(=O)(=O)Nc2ccccc2Cl)c1)c1ccc(-n2ccnc2)cc1 56%, CCCCC(CC)CNC(=O)C1CCCN(S(=O)(=O)c2cnc[nH]2)C1 (centres undefined) 49.9%, Cc1ccccc1CSCCNC(=O)CCSc1ccccc1 44.2%, O=C(Nc1ccc(Cl)c(C(F)(F)F)c1)C1CCCN(S(=O)(=O)c2cnc[nH]2)C1 (centres undefined) 72.5%, O=C(NCCC1=CCCCC1)C1CCCN(c2nc3ccccc3o2)C1 (centres undefined) 53.6%, CC(NC(=O)CSc1nnc(-c2cccc(S(=O)(=O)N3CCCCC3)c2)o1)C12CC3CC(CC(C3)C1)C2 (centres undefined) 66%, CCOc1ccc(NC(=O)N2CCC(c3ccc(C)cc3)C2)cc1 (centres undefined) 50.5%, O=C(NC12CC3CC(CC(C3)C1)C2)N1CC2Cc3cccc(=O)n3C(C2)C1 (centres undefined) 54.2%, O=C(NCCC(c1ccccc1)c1ccccc1)c1ccc(Br)o1 72%, COc1ccc(CNC(=O)/C=C/c2cc3c(cc2Br)OCO3)cc1 58.5%, CS(=O)(=O)N(Cc1ccc(C(=O)NCCSCc2ccco2)cc1)c1ccccc1 53.6%, O=C(NCCC1=CCCCC1)c1ccc(F)c(S(=O)(=O)N2CCOCC2)c1 60.6%, O=C(CN1C(=O)c2ccccc2S1(=O)=O)Nc1ccc(S(=O)(=O)N2CCCCC2)cc1 49.9%, O=C(Nc1ccc2c(c1)nc1n2CCN(C2CCCCC2)C1)NC1CCCCC1 72.7%, O=C(N/N=C/c1ccc(O)cc1)c1csc2ccccc12 54.5%, O=C(c1ccc2c(=O)n(Cc3ccc4c(c3)OCO4)c(=S)[nH]c2c1)N1CCCCC1 47.4%, O=C(NCCC1=CCCCC1)C1CCN(c2nc3ccccc3o2)CC1 45.6%, CC(C)c1ccc(NC(=O)N2CCC(c3nc4ccccc4o3)CC2)cc1 66.3%, Cc1ccc(SCCC(=O)NCCSCc2ccccc2C)cc1 52.5%
